Source: PubChem BioAssay (Tox21)
Values without a mark were called inactive. The source made the active and inactive calls. Calls follow the shape of the dose curve; as a rule, active = well fitted curve in the direction sought with a large enough effect in the repeat runs; inconclusive = weak or mixed curves; inactive = flat fitted curve, though single readings scatter.

Assay: qHTS assay to test for compound auto fluorescence at 460 nm (blue) in HEK293 cell free culture (AID 720681)
Conditions: cell-free medium, autofluorescence 405/460 nm (blue); series mostly up to 91.3 µM; fluorescence, % of fluorescent control: at the top concentration
From the text: U.S. Tox21 Program National Center for Advancing Translational Sciences [NCATS] NIH Chemical Genomics Center [NCGC] U.S. Environmental Protection Agency [EPA] National Institutes of Environmental Health Sciences [NIEHS] National Toxicology Program [NTP] U.S. Food and Drug Administration [FDA] Tox21 Assay Overview: Compound auto fluorescence often interferes with screening of the compound library against various biological targets and signaling pathways. Some of these compounds may have fluorophoric properties. Such properties may interfere with the assay outputs resulting in false positives and/or negatives. To decrease such complications and ensure the compound activities are relevant in terms of biological response, the Tox21 10K compound library was screened for auto fluorescence. From the fluorophores used as reporter signals in our screening assays, the auto fluorescence equivalencies of compounds against three fluorophores have been evaluated: Triamterene, Fluorescein and Rose Bengal sodium for blue, green and red fluorescence, respectively. The fluorescence intensities were measured using Excitation/Emission wavelengths at 405/460nm, 485/535nm and 540/590nm for blue, green and red labels, respectively. This assay includes the blue fluorescence data.
Tox21 Assay Protocol Summary: 5 uL of culture medium (DMEM containing 10% FBS) per well was dispensed into black wall/clear bottom 1536-well plates using a Multidrop Combi Dispenser (ThermoFisher Scientific, Waltham, MA). After 23 nL compound or DMSO vehicle was transferred into assay plate by a pintool work station (Kalypsys, San Diego, CA), fluorescence intensities in the assay plates were measured by an Envision (PerkinElmer, Shelton, CT) plate reader using three labels for measuring blue, green and red fluorescence at […] 460, 535 and 590nm respectively.
% is scaled to controls: 0 for no effect and ±100 for the full control effect.

Q: Which “fluorescence, % of fluorescent control” value does the source give for CCOc1cc(C(C)(C)C)ccc1C1COC(c2c(F)cccc2F)=N1 (stereo not given) here?
A: Its value is -0.0333%.

Q: Which “fluorescence, % of fluorescent control” value does the source give for CCCSP(=O)(OCC)SCCC here?
A: Its value is -0.391% [at 95.7 µM].

Q: Which “fluorescence, % of fluorescent control” value does the source give for COc1cccc(C(=O)CCN[C@@H](C)[C@H](O)c2ccccc2)c1 here?
A: Its value is 0.0484% [at 46 µM].

Q: With CC(=O)[O-].[Tl+] as the molecule, how does the “fluorescence, % of fluorescent control” value read?
A: Its value is -0.178%.

Q: For CC(=O)/C=C/c1ccc2c(c1)OCO2, which “fluorescence, % of fluorescent control” value is on record?
A: Its value is 0.707%.

Q: With Oc1c(Cl)c(Cl)cc(Cl)c1Cl as the molecule, how does the “fluorescence, % of fluorescent control” value read?
A: The value was -0.108% [at 95.7 µM].

Q: Which “fluorescence, % of fluorescent control” value does the source give for O=[N+]([O-])O.O=[N+]([O-])O.[Cd] here?
A: Its value is 0.0793%.

Q: Which “fluorescence, % of fluorescent control” value does the source give for Cc1cc(C)cc(OP(=O)(Oc2cc(C)cc(C)c2)Oc2cc(C)cc(C)c2)c1 here?
A: The value was 0.0266% [at 95.7 µM].

Q: Which “fluorescence, % of fluorescent control” value does the source give for ClC(Cl)=C(Cl)Cl here?
A: The value was 0.0691%.

Q: With COP(=S)(OC)Oc1cc(Cl)c(Br)cc1Cl as the molecule, how does the “fluorescence, % of fluorescent control” value read?
A: Its value is -0.0014%.

Q: Which “fluorescence, % of fluorescent control” value does the source give for O=C(O)c1cc[c]([Hg][Cl])cc1 here?
A: The value was 0.17%.

Q: With O=CC(Br)(Br)Br as the molecule, how does the “fluorescence, % of fluorescent control” value read?
A: The value was -0.0011%.

Q: Which “fluorescence, % of fluorescent control” value does the source give for CC1(C)CN=C(NN=C(/C=C/c2ccc(C(F)(F)F)cc2)/C=C/c2ccc(C(F)(F)F)cc2)NC1 here?
A: Its value is 0.267%.

Q: With COP(=O)(OC)SCn1c(=O)oc2cc(Cl)cnc21 as the molecule, how does the “fluorescence, % of fluorescent control” value read?
A: The value was -0.347%.

Q: With CCCCCCCCCCCCCN1CC(C)OC(C)C1 (stereo not given) as the molecule, how does the “fluorescence, % of fluorescent control” value read?
A: Its value is -0.0565%.

Q: With CN(C)[C@@H]1C(=O)C(C(N)=O)=C(O)[C@@]2(O)C(=O)C3=C(O)c4c(O)ccc(Cl)c4[C@@](C)(O)[C@H]3C[C@@H]12 as the molecule, how does the Potency read?
A: The Potency was “inactive”.

Q: With CC(C)CCCCCCCOP(=O)(Oc1ccccc1)Oc1ccccc1 as the molecule, how does the “fluorescence, % of fluorescent control” value read?
A: The value was -0.0262%.

Q: For CCOCCOC(C)=O, which “fluorescence, % of fluorescent control” value is on record?
A: The value was -0.442%.

Q: With Cc1cc(C(F)(C(F)(F)F)C(F)(F)F)ccc1NC(=O)c1cccc(I)c1C(=O)NC(C)(C)CS(C)(=O)=O as the molecule, how does the “fluorescence, % of fluorescent control” value read?
A: The value was -0.0797%.

Q: With CC(C)Oc1cccc(NC(=O)c2ccccc2C(F)(F)F)c1 as the molecule, how does the “fluorescence, % of fluorescent control” value read?
A: Its value is -0.183%.

Q: With N#C/C=C/C#N as the molecule, how does the “fluorescence, % of fluorescent control” value read?
A: Its value is 0.362% [at 95.7 µM].

Q: For C[C@]12CC[C@H]3[C@@H](CCC4=CC(=O)CC[C@@]43C)[C@@H]1CC[C@@H]2O, which “fluorescence, % of fluorescent control” value is on record?
A: The value was 0.0174%.

Q: Which Potency does the source give for ClC1=C(Cl)C2(Cl)C3C(Cl)C(Cl)CC3C1(Cl)C2(Cl)Cl (stereo not given) here?
A: The Potency was “inactive”.

Q: Which “fluorescence, % of fluorescent control” value does the source give for BrC(Br)Br here?
A: The value was 0.0232%.

Q: For O=C(Nc1ccc2[nH]ccc2c1)c1cc2cc(F)ccc2n1Cc1cccc(F)c1, which “fluorescence, % of fluorescent control” value is on record?
A: The value was 0.0401%.

Q: Which “fluorescence, % of fluorescent control” value does the source give for Fc1ccc(Oc2ccnc3cc(Cl)cc(Cl)c23)cc1 here?
A: The value was 0.0739%.

Q: Which Potency does the source give for Clc1ccc(C(c2ccc(Cl)cc2)C(Cl)(Cl)Cl)cc1 here?
A: The Potency was “inactive”.

Q: Which Potency does the source give for CC(=O)O[C@H]1CC[C@@]2(C)C(=CC[C@@H]3[C@@H]2CC[C@]2(C)C(=O)CC[C@@H]32)C1 here?
A: Its Potency is “inactive”.

Q: Which “fluorescence, % of fluorescent control” value does the source give for c1ccc2c(c1)[nH]c1cnccc12 here?
A: The value was 2.33%.

Q: For BrCBr, which “fluorescence, % of fluorescent control” value is on record?
A: Its value is 0.129% [at 95.7 µM].

Q: With CCN(CC)c1c([N+](=O)[O-])cc(C(F)(F)F)c(N)c1[N+](=O)[O-] as the molecule, how does the “fluorescence, % of fluorescent control” value read?
A: Its value is 0.0371%.

Q: For ClC(Cl)=C(c1ccc(Cl)cc1)c1ccc(Cl)cc1, which Potency is on record?
A: The Potency was “inactive”.

Q: For C[C@H]1O[C@@H](O[C@H]2[C@@H](O)C[C@H](O[C@H]3[C@@H](O)C[C@H](O[C@H]4CC[C@@]5(C)[C@H](CC[C@@H]6[C@@H]5CC[C@]5(C)[C@@H](C7=CC(=O)OC7)CC[C@]65O)C4)O[C@@H]3C)O[C@@H]2C)C[C@H](O)[C@@H]1O, which Potency is on record?
A: Its Potency is “inactive”.

Q: Which “fluorescence, % of fluorescent control” value does the source give for CCCCCCCCCCCCCCC(Br)C(=O)O (stereo not given) here?
A: The value was 0.0006%.

Q: Which “fluorescence, % of fluorescent control” value does the source give for CC(C)N1C(=O)N(c2ccccc2)CSC1=NC(C)(C)C here?
A: The value was -0.0152%.

Q: Which “fluorescence, % of fluorescent control” value does the source give for BrC(Br)C(Br)(Br)Br here?
A: Its value is -0.0153%.

Q: Which “fluorescence, % of fluorescent control” value does the source give for CC1(C)CC/C(=C/c2ccc(Cl)cc2)C1(O)Cn1cncn1 (stereo not given) here?
A: The value was -0.205%.

Q: For CSCCCN=C=S, which “fluorescence, % of fluorescent control” value is on record?
A: Its value is -0.167%.

Q: For CC(C)CC(C)Nc1ccc(Nc2ccccc2)cc1 (stereo not given), which “fluorescence, % of fluorescent control” value is on record?
A: Its value is 0.416%.

Q: With O=C(O)COc1nc(Cl)c(Cl)cc1Cl as the molecule, how does the “fluorescence, % of fluorescent control” value read?
A: The value was -0.331% [at 95.7 µM].
